For test [1], the target named is Lysosomal acid glucosylceramidase (Homo sapiens) (UniProt P04062). Put plainly: Glucocerebrosidase-p2 (AID 348; in the data active means potency below about 10 µM; further: potency means the concentration at half of the fitted maximal effect). To be noted: purified GBA, blue fluorogenic substrate, 40 min. The gist of the method: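 Normal human glucocerebrosidase (0.2 nM) with blue fluorogenic substrate (80 uM final) in citrate/phosphate pH 5.9 with 10mM sodium taurocholate, 0.01% tween-20; 40 min RT, NaOH/glycine stop; fluorescence Ex 365/Em 440; AC50 from a titration from 0.6 nM upwards.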
Lysosomal acid glucosylceramidase (Homo sapiens), sequence (P04062 whole entry, looked up): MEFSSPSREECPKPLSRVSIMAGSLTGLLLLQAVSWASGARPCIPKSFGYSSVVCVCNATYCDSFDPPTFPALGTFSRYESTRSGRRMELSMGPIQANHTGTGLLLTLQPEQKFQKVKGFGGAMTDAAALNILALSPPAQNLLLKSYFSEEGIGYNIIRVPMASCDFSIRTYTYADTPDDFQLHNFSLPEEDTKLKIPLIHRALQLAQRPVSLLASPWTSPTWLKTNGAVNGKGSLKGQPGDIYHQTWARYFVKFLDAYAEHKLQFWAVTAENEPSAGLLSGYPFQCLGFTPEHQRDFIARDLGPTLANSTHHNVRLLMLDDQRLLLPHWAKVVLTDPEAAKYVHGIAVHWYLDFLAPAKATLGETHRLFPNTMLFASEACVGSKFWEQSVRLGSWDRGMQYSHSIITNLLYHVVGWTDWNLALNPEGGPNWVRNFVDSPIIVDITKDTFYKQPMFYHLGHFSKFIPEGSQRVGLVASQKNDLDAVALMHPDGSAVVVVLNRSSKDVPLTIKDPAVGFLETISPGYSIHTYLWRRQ

Test [2] can be described thus: AP1 Signaling Pathway (AID 357; active means well fitted curve in either direction with a large enough effect, not every such curve was filed as active; further: on the % scale 0 is the no-effect control and ±100 the full control effect). To be noted: ME-180 AP-1-bla reporter, EGF-induced, beta-lactamase ratio, 5 h; at 7.69 µM (top of the series) unless noted. The gist of the method: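 ME-180 cells with beta-lactamase reporter under AP-1 response element, stimulated with EC50 EGF; compounds tested in titration series, 5 h at 37 °C. CCF4 substrate added 2.5 h at room temperature; 460/530 nm emission ratio gave %activity and AC50.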

Test [3] has as its target Cytochrome P450 1A2 (Homo sapiens) (UniProt P05177). Put plainly: p450-cyp1a2 (AID 410; calls by dose curve; further: potency means the concentration at half of the fitted maximal effect). To be noted: recombinant CYP1A2, luciferin-ME demethylation, luminescence; series mostly up to 57 µM. An outline of the steps: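 Read-out is luminescence from luciferin produced by CYP1A2 demethylation of Luciferin-ME (100uM, at Km). Detection reagent stopped the 60 min NADPH-dependent reaction; signals were normalized to 57 uM furafylline.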

The nature of test [4]: NFAT Signaling Pathway (AID 444; active means well fitted curve in either direction with a large enough effect, not every such curve was filed as active;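 further: carbachol stimulus at about its EC50 of 1 µM final; on the % scale 0 is the no-effect control and ±100 the full control effect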). To be noted: Jurkat NFAT-bla M1, carbachol, beta-lactamase ratio, 5 h; at 7.69 µM (top of the series) unless noted. An outline of the steps: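 Jurkat cells carrying an NFAT-driven β-lactamase reporter and co-transfected muscarinic M1 receptor were treated with compound plus carbachol (1 uM final, an EC50 level) for 5 h at 37 °C. CCF4 loading followed for 1 h at RT; 460/530 nm ratio gave %activity.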

Test [5] can be described thus: Stat Signaling Pathway (AID 446; active means well fitted curve in either direction with a large enough effect, not every such curve was filed as active;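 further: ME-180 cervical cancer cells given 40 pM IL-6 alongside compound; SIE-controlled beta-lactamase reporter measured as 460/530 nm FRET emission ratio; on the % scale 0 is the no-effect control and ±100 the full control effect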). To be noted: ME-180 (cervical carcinoma) SIE beta-lactamase reporter, IL-6 stimulated, 5 h; at 7.69 µM (top of the series) unless noted. The gist of the method:
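Compound effects on IL-6-induced STAT reporter activity were measured in ME-180 cells. After overnight culture, cells were co-treated with 40 pM IL-6 for 5 hrs before beta-lactamase substrate loading at room temperature.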

Test [6] deals with Glucocorticoid receptor (Homo sapiens) (UniProt P04150). Put plainly: GR-GFP Redistribution (AID 450;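 active means compounds whose dose series gives a full or clear partial fitted curve of increased nuclear translocation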; further: potency means the concentration at half of the fitted maximal effect). The following applies: U2OS GR-GFP nuclear translocation, laser cytometry, 2 h.
Glucocorticoid receptor (Homo sapiens), sequence (P04150 whole entry, looked up, the tested form may be a part): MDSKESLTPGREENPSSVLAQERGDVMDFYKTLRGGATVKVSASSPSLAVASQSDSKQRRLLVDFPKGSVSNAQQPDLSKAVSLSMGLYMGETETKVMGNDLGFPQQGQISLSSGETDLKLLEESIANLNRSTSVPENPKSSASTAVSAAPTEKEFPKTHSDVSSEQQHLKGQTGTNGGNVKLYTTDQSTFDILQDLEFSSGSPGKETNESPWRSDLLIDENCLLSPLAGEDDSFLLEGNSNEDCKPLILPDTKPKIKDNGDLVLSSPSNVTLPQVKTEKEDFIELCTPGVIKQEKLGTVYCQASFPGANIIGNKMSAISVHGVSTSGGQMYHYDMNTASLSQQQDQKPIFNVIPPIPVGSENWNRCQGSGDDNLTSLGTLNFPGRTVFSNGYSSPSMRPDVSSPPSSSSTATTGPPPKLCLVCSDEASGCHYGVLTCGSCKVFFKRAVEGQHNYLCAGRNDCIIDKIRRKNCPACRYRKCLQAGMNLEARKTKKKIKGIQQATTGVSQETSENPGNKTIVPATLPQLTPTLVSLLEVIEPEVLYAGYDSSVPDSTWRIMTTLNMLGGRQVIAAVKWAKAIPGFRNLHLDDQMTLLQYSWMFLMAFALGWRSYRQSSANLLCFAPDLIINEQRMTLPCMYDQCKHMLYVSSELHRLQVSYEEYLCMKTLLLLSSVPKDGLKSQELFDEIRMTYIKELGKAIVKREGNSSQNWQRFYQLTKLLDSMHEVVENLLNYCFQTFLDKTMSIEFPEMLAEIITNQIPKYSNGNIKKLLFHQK
Test [7] has the same target. Kind of test: GR-EFC Redistribution (AID 451; calls by dose curve; further: potency means the concentration at half of the fitted maximal effect). The following applies: CHO-K1 GR-EFC translocation, beta-gal luminescence, 2 h. The gist of the method: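 CHO-K1 cells stably expressing nuclear-localized β-gal enzyme acceptor and GR fused C-terminally to the enzyme donor fragment; ligand-driven nuclear translocation restores β-gal by complementation. Compounds titrated up to 46 uM final, 2 h at 37 °C; luminescence read.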

In test [8] the target is Mitogen-activated protein kinase 10 (Mus musculus) (UniProt Q61831). Kind of test: JNK3 AlphaScreen Assay (AID 530; active means well fitted curve in either direction with a large enough effect, not every such curve was filed as active;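 further: kinase came from lysate of stimulated human HepG2 cells; signal reports phosphorylation of biotinylated GST-cJun 1-79 at Ser73 with 10 µM ATP; on the % scale 0 is the no-effect control and ±100 the full control effect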). To be noted: JNK3 lysate, c-Jun phosphorylation; series mostly up to 57.1 µM. The gist of the method:
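Biotinylated GST-cJun(1-79) served as substrate for JNK3 in HepG2 lysates stimulated with IL-1beta and TNF-alpha. ATP was 10 uM final, pH 7.6. Ser73 phosphorylation was quantified by AlphaScreen (680 nm excitation).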

The nature of test [9]: qHTS Assay for Lipid Storage Modulators (AID 1519; calls by dose curve). The following applies: Drosophila S3 cells, BODIPY lipid droplet/cell ratio, laser cytometry, cells loaded with oleic acid; for activity change, negative = inhibition: at 57.5 µM (top of the series). An outline of the steps:
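Cells seeded at 5,000 per well were treated with compounds over a concentration series and loaded with oleic acid (400 uM, as added). Lipid droplet fluorescence (488 nm excitation, 500-530 nm channel) was read by laser-scanning cytometry and normalized to 20 uM Triacsin C.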
In general terms: qHTS replaces the single test concentration by a dilution series.

Test [10] has as its target Ubiquitin carboxyl-terminal hydrolase 1 (Homo sapiens) (UniProt O94782). Kind of test: Inhibitors of USP1/UAF1: Pilot qHTS (AID 504865).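 Further: rhodamine fluorescence freed from ubiquitin-rhodamine substrate followed over time; top concentration of the series differs between compounds; on the % scale 0 is the no-effect control and ±100 the full control effect; nearly all actives have a fitted effect of over 35% in size.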 The following applies: purified USP1/UAF1, Ub-rhodamine cleavage fluorescence; series mostly up to 54.9 µM. The gist of the method: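 Enzyme-free wells gave the negative control, while test wells held 1nM USP1/UAF1 preincubated with compound for 15 min at room temperature. Ub-Rho at 150nM final started the reaction, and fluorescence at 480/540 nm was recorded kinetically.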

A short description of test [11]: Primary qHTS for small molecule stabilizers of the endoplasmic reticulum resident proteome: Secreted ER Calcium Modulated Protein (SERCaMP) assay (AID 1508630). Further: on the % scale 0 is the no-effect control and ±100 the full control effect. The following applies: SH-SY5Y GLuc-SERCaMP (Gaussia luciferase released on ER calcium loss) secretion, thapsigargin, luminescence; series mostly up to 38.4 µM. The gist of the method: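 The SH-SY5Y reporter protocol was run at 3 concentrations up to 38.3 uM (primary) or 11 concentrations (follow-up): 16 h compound, 100 nM thapsigargin for 4 h, then extracellular luciferase luminescence.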

Test [12] has as its target 3',5'-cyclic-AMP phosphodiesterase 4B (Homo sapiens) (UniProt Q07343). Kind of test: qHTS Assay for Inhibitors of PDE-IV (AID 607; active means well fitted activation curve with a large enough effect in the main read-out, with a control signal flat, not every such curve was filed as active; further: potency means the concentration at half of the fitted maximal effect). To be noted: HEK293 ACTOne CNG channel cells, membrane potential fluorescence; series mostly up to 22.9 µM. The gist of the method: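 ACTOne HEK293 cells carry a modified cAMP-gated CNG channel and express endogenous PDE4; plated 1000 cells/well, compounds up to 22.9 uM final. Membrane-potential dye fluorescence (ex 535/em 590) was read; parental cells received 10 uM forskolin + 100 uM RO 20-1724.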

Test [13] has as its target Cytochrome P450 3A4 (Homo sapiens) (UniProt P08684). Kind of test: qHTS Assay for Inhibitors and Substrates of Cytochrome P450 3A4 (AID 884). Further: potency means the concentration at half of the fitted maximal effect; nearly all actives have a fitted effect of over 50% in size. The following applies: recombinant CYP3A4, Luciferin-PPXE luminescence; series mostly up to 57.1 µM. An outline of the steps: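 Luminescent readout of luciferin produced by CYP3A4 (20 nM) dealkylation of Luciferin-PPXE, 25 uM (its KM). NADPH-driven reaction ran 60 min at RT after 10 min compound preincubation; data scaled to 57 uM ketoconazole as 100% inhibition.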

For test [14] the target is unchanged. Put plainly: qHTS Assay for Activators of Cytochrome P450 3A4 (AID 885). Further: nearly all actives have a fitted effect of over 65% in size. The following applies: recombinant CYP3A4, Luciferin-PPXE luminescence, 60 min; series mostly up to 57.1 µM. The gist of the method: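 CYP3A4 activity: Luciferin-PPXE O-dealkylation, 25uM substrate, 200mM KPO4, RT throughout. Read-out is luciferase luminescence; higher values reflect activation.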

Test [15] deals with Cytochrome P450 2C19 (Homo sapiens) (UniProt P33261). Put plainly: qHTS Assay for Inhibitors and Substrates of Cytochrome P450 2C19 (AID 899). Further: potency means the concentration at half of the fitted maximal effect; nearly all actives have a fitted effect of over 60% in size. To be noted: recombinant CYP2C19, luciferin-H EGE luminescence; series mostly up to 57.1 µM. An outline of the steps: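 NADPH-dependent conversion of Luciferin-H EGE (10uM, at KM) by 5nM enzyme in 50mM KPO4, 60 min at 37C following 10 min compound preincubation. Stopped with luciferin detection buffer; luminescence read after 20 min.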
Cytochrome P450 2C19 (Homo sapiens), sequence (P33261 whole entry, looked up): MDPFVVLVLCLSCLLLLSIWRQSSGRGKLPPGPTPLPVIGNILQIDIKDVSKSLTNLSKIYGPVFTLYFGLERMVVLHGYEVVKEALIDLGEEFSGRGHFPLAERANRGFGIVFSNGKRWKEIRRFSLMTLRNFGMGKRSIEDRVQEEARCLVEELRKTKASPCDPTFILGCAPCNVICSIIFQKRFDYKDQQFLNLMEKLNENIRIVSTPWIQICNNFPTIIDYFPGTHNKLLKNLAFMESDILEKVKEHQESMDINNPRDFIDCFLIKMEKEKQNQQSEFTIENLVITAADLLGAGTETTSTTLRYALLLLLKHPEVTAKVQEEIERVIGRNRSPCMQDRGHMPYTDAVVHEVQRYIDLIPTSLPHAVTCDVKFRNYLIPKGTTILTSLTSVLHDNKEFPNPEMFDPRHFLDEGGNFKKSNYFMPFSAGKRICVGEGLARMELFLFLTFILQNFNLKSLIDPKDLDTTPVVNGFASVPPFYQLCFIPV

Test [16] can be described thus: Confirmation and Secondary Assay for Modulators of Hemoglobin Beta Chain Splicing at IVS2 654 locus (AID 910).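 Further: per-well total GFP intensity by laser scanning cytometry after 2-day treatment; % of control where 0% means no effect.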 The following applies: HeLa EGFP-654 splicing reporter, GFP fluorescence, 48 h; series mostly up to 38.3 µM. An outline of the steps: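 HeLa cells stably carrying EGFP interrupted by mutant beta-globin IVS2-654 intron (CMV-driven) were treated with compound for 2 days at 37C; corrected splicing was scored as total peak GFP intensity per well (488 nm excitation, 500-520 nm emission).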

Test [17] is described as follows: Confirmation and Secondary Assay for Modulators of Hemoglobin Beta Chain Splicing at IVS2 705 locus (AID 930).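 Further: HeLa cells stably expressing the EGFP-705 splicing reporter; GFP fluorescence per well restored by corrected splicing of the IVS2-705 intron in EGFP; % of control where 0% means no effect.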 To be noted: HeLa EGFP-705 splicing reporter, GFP fluorescence, 48 h; series mostly up to 38.3 µM. The gist of the method:
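Assay measures total GFP intensity per well in HeLa EGFP-705 cells after 2 days with compound; mis-splicing normally truncates EGFP, so fluorescence indicates corrected splicing.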

Test [18] has as its target Dual specificity protein kinase CLK4 (Homo sapiens) (UniProt Q9HAZ1). Kind of test: qHTS Assay for Inhibitors of CDC-like Kinase 4 (ADP-FP Assay) (AID 1795).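 Further: recombinant human CLK4 phosphorylating RS repeat peptide at 1 µM ATP; on the % scale 0 is the no-effect control and ±100 the full control effect; nearly all actives have a fitted effect of over 60% in size.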 The following applies: Transcreener ADP fluorescence polarization; series mostly up to 50 µM. The gist of the method:
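Kinase activity was followed as ADP output, converted from fluorescence polarization with a calibration curve. Reactions ran one hour at low ATP (1 uM) with RS peptide substrate.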

Where [19] appears, read: measured here: cell count channel max response.
Where [20] appears, read: measured here: lipid channel max response.

Results filed as inconclusive are left out. The source made the active and inactive calls. Unless noted, the call rests on the fitted dose curve; in most records, active means well fitted curve in the direction sought with a large enough effect; inconclusive means small, poorly fitted or top-dose-only effect, or another doubt; inactive means no such curve, though single readings can be large; an effect the other way counts as inactive or inconclusive. Some results are limits rather than exact numbers.

3',5'-cyclic-AMP phosphodiesterase 4B (Homo sapiens), sequence (Q07343 whole entry, looked up): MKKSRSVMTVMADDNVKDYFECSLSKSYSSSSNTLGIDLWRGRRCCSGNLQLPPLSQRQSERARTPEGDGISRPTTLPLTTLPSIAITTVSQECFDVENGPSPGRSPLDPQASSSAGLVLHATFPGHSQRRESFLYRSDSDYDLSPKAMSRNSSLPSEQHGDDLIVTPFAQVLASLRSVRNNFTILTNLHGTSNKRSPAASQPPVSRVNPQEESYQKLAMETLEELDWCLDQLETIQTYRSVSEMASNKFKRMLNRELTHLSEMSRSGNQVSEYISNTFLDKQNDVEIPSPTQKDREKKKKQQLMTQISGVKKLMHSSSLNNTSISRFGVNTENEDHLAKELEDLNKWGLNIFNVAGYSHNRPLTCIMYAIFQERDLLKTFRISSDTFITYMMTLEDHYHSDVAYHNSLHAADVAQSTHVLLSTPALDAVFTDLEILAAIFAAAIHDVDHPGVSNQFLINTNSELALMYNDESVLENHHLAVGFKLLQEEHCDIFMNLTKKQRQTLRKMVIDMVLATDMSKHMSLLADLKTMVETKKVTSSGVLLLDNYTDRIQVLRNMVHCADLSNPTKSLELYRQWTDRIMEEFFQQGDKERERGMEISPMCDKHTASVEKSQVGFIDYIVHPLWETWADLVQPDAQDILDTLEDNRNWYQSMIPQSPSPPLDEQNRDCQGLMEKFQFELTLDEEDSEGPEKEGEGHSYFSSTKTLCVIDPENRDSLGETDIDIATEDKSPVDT
Cytochrome P450 1A2 (Homo sapiens), sequence (P05177 whole entry, looked up): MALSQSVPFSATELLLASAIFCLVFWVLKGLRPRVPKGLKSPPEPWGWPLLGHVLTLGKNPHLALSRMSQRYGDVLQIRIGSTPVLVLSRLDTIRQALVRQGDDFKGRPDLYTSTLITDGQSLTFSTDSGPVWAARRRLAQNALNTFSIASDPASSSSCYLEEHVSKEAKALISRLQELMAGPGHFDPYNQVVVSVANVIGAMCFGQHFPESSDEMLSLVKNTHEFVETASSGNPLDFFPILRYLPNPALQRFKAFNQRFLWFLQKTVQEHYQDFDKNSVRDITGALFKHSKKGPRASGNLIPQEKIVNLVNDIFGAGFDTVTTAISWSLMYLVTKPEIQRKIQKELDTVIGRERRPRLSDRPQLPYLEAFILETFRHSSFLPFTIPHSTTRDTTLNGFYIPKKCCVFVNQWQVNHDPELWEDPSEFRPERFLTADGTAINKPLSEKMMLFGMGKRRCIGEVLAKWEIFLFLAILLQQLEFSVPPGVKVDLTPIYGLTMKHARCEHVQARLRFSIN
Cytochrome P450 3A4 (Homo sapiens), sequence (P08684 whole entry, looked up): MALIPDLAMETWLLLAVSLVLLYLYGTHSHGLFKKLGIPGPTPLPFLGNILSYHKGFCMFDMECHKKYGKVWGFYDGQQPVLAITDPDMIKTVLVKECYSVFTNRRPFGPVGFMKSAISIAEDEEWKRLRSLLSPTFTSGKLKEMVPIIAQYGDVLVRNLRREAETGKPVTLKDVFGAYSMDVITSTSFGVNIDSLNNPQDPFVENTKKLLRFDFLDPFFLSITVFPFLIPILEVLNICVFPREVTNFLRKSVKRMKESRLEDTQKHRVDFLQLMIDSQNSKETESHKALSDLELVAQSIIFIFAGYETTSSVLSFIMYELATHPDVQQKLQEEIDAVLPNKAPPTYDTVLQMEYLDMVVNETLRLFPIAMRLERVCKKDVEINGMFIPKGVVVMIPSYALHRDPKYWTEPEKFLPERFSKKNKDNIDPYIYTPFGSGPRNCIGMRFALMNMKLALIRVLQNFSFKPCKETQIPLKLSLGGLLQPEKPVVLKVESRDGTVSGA
Ubiquitin carboxyl-terminal hydrolase 1 (Homo sapiens), sequence (O94782 whole entry, looked up): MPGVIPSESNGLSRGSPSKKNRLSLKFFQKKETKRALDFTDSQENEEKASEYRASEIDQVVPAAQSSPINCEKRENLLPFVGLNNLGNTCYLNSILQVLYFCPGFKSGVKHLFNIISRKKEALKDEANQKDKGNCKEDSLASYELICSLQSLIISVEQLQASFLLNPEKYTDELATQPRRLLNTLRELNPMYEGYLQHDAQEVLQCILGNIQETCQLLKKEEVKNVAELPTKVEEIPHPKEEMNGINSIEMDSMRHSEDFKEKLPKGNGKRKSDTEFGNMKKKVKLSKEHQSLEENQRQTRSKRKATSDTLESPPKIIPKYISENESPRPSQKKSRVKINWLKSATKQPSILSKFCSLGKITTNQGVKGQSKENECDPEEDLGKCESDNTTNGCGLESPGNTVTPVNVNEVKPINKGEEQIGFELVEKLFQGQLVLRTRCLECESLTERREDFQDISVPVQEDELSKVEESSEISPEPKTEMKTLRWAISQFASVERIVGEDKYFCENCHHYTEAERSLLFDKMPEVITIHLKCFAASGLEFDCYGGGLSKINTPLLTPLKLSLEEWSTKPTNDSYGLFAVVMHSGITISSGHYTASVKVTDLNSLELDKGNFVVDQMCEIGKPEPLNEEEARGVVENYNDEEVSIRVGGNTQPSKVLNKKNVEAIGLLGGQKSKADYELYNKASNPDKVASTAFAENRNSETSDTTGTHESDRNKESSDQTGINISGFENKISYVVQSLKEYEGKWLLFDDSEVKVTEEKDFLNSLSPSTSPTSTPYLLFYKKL
Dual specificity protein kinase CLK4 (Homo sapiens), sequence (Q9HAZ1 whole entry, looked up): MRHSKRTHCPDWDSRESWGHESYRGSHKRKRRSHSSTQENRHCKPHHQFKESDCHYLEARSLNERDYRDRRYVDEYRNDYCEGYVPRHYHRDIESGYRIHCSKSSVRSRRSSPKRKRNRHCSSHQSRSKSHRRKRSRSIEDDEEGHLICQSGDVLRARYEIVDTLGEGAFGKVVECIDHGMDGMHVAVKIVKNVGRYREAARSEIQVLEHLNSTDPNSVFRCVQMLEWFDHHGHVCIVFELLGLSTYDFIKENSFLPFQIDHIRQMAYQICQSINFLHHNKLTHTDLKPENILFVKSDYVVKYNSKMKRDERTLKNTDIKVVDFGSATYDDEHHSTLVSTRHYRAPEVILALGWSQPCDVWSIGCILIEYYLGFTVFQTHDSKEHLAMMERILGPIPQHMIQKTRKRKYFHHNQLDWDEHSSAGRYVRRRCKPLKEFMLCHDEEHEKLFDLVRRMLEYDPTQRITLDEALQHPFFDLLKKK

For `N#Cc1cccc(-c2cc(NCc3ccccc3)ncn2)c1`, the Potency was > 11.4 µM (inactive) in [1], 1 µM (active) in [3], > 46 µM (inactive) in test [6] and > 46 µM (inactive) in test [7]. Further, the activity change, negative = inhibition in test [2] was -7.27% (inactive); in test [4], 17.5% (inactive); in test [9], 6.18% (inactive). The activity, negative = inhibition in [5] was 4.28% (inactive). The outcome in test [8] was inactive. Further, the max response in test [9] (setting [19]) amounted to 26.4%; in test [9] (setting [20]) it was 32.1%. The Potency entry in test [10] and in test [11] was “inactive” in each case.

For `c1cncc(CNc2ncncc2-c2ccc3c(c2)OCO3)c1`, the Potency in test [1] is > 11.4 µM (inactive); in test [3], 0.398 µM (active); in test [6], > 46 µM (inactive); in [7], > 46 µM (inactive); in test [13], 0.398 µM (active); in test [15], 0.199 µM (active). For the same compound, the activity change, negative = inhibition in test [2] was -3.33% (inactive); in [4], 6.22% (inactive); in test [9], 8.63% (inactive). The activity, negative = inhibition in [5] is 0.562% (inactive). In addition, the result in test [8], in test [16] and in test [17] was inactive. Also, the Potency result in [12], in [14], in [10] and in test [11] was “inactive” each time. Besides, the max response in test [9] (setting [19]) was determined as 10.5%; in test [9] (setting [20]), 22.7%.

With `CCNc1ncc2nc(C)c(=O)n(C)c2n1`, the Potency in [1] was > 11.4 µM (inactive); in [3], 5.01 µM (active); in [6], > 9.22 µM (inactive); in test [7] it was > 46 µM (inactive). Moreover, the activity change, negative = inhibition in [2] is -6.84% (inactive); in [4], 2.38% (inactive); in test [9], 2.6% (inactive). Besides, the activity, negative = inhibition in [5] is -8.23% (inactive). The call in [8] was inactive. Besides, the max response in [9] (setting [19]) was found to be 22.7%; in [9] (setting [20]) it was 26.7%. Also, the Potency entry in test [18], in [10] and in test [11] was “inactive” throughout.

Consider `CCNc1ncc2nc(C)c(=O)n(C3CC3)c2n1`, for which the Potency was > 11.4 µM (inactive) in test [1], 5.01 µM (active) in test [3], > 9.22 µM (inactive) in test [6] and 2.51 µM (active) in [12]. In addition, the figures for the activity change, negative = inhibition in test [2], in [4] and in test [9] were -8.59% (inactive), -13.9% (inactive) and -1.33% (inactive), respectively. In [8], the call was inactive. Moreover, the results for the max response in test [9] (setting [19]) and in test [9] (setting [20]) were 6.66% and 4.64%, respectively. Further, the Potency entry in test [18], in test [10] and in test [11] was “inactive” each time.

With `CN(Cc1ccco1)c1ncnc2ccc(-c3ccccc3C(F)(F)F)cc12`, the Potency in test [1] is > 11.4 µM (inactive); in [3], 5.01 µM (active); in [6], > 46 µM (inactive); in test [7], > 46 µM (inactive); in [15], 3.16 µM (active). Besides, the activity change, negative = inhibition in test [2] was 4.42% (inactive); in [4] it was -18.5% (inactive); in [9], -0.853% (inactive). The activity, negative = inhibition in [5] was -19.3% (inactive). The call in test [8] was inactive. Also, the Potency result in [14], in test [18], in test [10] and in test [11] was “inactive” throughout. In addition, the max response is 20.9% in [9] (setting [19]) and 18.1% in test [9] (setting [20]).

Take `CN(C)C(=O)c1ccc(-c2nc(NC3CCNCC3)c3ccccc3n2)cc1`: the Potency was > 11.4 µM (inactive) in test [1], 20 µM (active) in [3], > 46 µM (inactive) in test [6] and > 46 µM (inactive) in test [7]. For the same compound, the activity change, negative = inhibition in test [2] is 7.64% (inactive); in [4], 12.4% (inactive); in [9] it was 4.99% (inactive). Also, the activity, negative = inhibition in [5] was 11.2% (inactive). Further, the outcome in test [8] was inactive. Further, the Potency result in test [12], in test [18], in [10] and in [11] was “inactive” each time. Moreover, the max response in test [9] (setting [19]) was 14.8%; in test [9] (setting [20]), 18.3%.

The record behind these values is PubChem BioAssay (NCATS).
